Assay outcomes (PubChem BioAssay)
Rows were chosen to be rich in hits. Some 4.1% of all compounds tested hit in one or more screens of this group.
PolyA inh = polyadenylation inhibitors in yeast reporter cells, primary screen, luminescence, S. cerevisiae. S. cerevisiae SKY197-pL101 polyadenylation reporter, beta-gal luminescence; efflux-impaired pdr1/pdr3 knockout yeast; score 100 = 6 SD above DMSO. 300,000 tested, 0.02% active. activity score, % at 12 µM;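 active = lowest replicate activity score at least 50, where 100 means six control SD above control mean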;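 note: yeast exposed to compound for 9 h at 30 °C; higher score means more reporter readthrough which indicates perturbed polyadenylation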
IDE cell activ = human IDE activators in live cells, primary screen, fluorescence polarization, HEK cells, FAbeta-B substrate | Insulin-degrading enzyme (Homo sapiens), P14735 | FAbeta-B cleavage; 0% vehicle, 100% cell-free pure enzyme wells | activation, % at 5.96 µM | 340,000 tested, 0.073% active;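 active = activation above the mean of all tested compounds plus 3 SD, set per screening campaign, cut at about 17% in these data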
M18AAP inhibitor = PfM18AAP inhibitors, malaria aminopeptidase, primary screen, biochemical, QFRET, recombinant enzyme; H-Glu-NHMec fluorogenic cleavage; inhibition, % at 7.35 µM; AID 1822, 2009; M18 aspartyl aminopeptidase (Plasmodium falciparum 3D7); 290,000 tested, 1.2% active;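 active = inhibition above the campaign mean inhibition over all tested compounds plus 3 SD, cut at about 28% in these data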;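 note: 0% = plate median of test compound wells and 100% = 2 mM ZnCl2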
IDE cell inh = human IDE inhibitors in live cells, primary screen, fluorescence polarization, HEK cells, FAbetaB substrate; 320,000 tested, 0.41% active; FAbetaB cleavage; inhibition, % at 5.59 µM; Insulin-degrading enzyme (Homo sapiens), P14735;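 active = percent inhibition above the average of all tested compounds plus 3 SD, set per screening campaign, cut at about 16% in these data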;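 note: IDE supplied by intact live HEK cells; FP after avidin binding of uncleaved biotin substrate so inhibition keeps polarization high; 0% = DMSO wells and 100% = 60 µM reference IDE inhibitor Ii1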
CaV13 FRET inh = Disruptors of the CACNA1D IQ motif to Ca2+-dependent inactivation inhibitor domain association, primary screening, Förster resonance energy transfer in intact living …; HEK cells, CFP/YFP FRET ICDI-IQ, plate reader, 10 min; percent FRET-ratio fall versus neutral wells; inhibition, % at 12.3 µM; 340,000 tested, 0.098% active;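 active = mean replicate inhibition of at least 30% and at least 1% of replicates passing that level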;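 note: 0% = median of the neutral control wells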
ALR H2O2 inh = inhibitors of human ALR sulfhydryl oxidase, primary screen, biochemical, H2O2 detection, HRP-luminol luminescence, single point | FAD-linked sulfhydryl oxidase ALR (Homo sapiens), P55789 | purified ALR, DTT oxidation | inhibition, % (concentration not given with the values) | 290,000 tested, 3.8% active;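 active = mean replicate inhibition above about 79%, with every replicate also reaching it, limit read from the data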
Target sequence (P55789 whole entry, looked up): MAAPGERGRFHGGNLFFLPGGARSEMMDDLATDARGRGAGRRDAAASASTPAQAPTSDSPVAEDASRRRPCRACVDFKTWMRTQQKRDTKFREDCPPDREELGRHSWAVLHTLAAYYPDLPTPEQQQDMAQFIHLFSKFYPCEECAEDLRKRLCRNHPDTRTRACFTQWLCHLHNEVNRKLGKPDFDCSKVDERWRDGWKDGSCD
IDE inh confirm = human IDE inhibitors in live cells, confirmation, fluorescence polarization, HEK cells, FAbetaB substrate. AID 435028, 2010. inhibition, % at 5.59 µM. FAbetaB cleavage. shares compounds with IDE cell inh. 1,200 tested, 51% active;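 active = mean inhibition across triplicate wells above the cutoff set by the earlier primary insulin-degrading enzyme screen, cut at about 16% in these data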;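 note: 0% = DMSO wells and 100% = 60 µM reference IDE inhibitor Ii1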
HEK cytotox = cytotoxicity in HEK cells, cytotoxicity control for IDE inhibitor project, cell-based, luminescence; shares compounds with IDE cell inh; HEK293 cytotoxicity, ATP luminescence; inhibition, % at 5.59 µM; 1,200 tested, 28% active; AID 449730, 2010; in the data active = inhibition above about 22%;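 note: 0% = vehicle wells and 100% = reference cytotoxic drug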
FP fluor counter = fluorescent or optically active artefacts, dose response, artefact control for IDE inhibitor project, biochemical, fluorescence polarization; shares compounds with IDE cell inh; FP counterscreen for fluorescent artifacts, IDE probe project; IC50, µM; 30 tested, under 10 active; AID 588718, 2011; call rule not given here
* = called active by the depositor; ? = inconclusive; / = not tested or not shown.

SMILES	PolyA inh	IDE cell activ	M18AAP inhibitor	IDE cell inh	CaV13 FRET inh	ALR H2O2 inh	IDE inh confirm	HEK cytotox	others
O=C(O)CCC(=O)NNc1ncnc2ccccc12	9	0	7	-4	-3	17	/	/
CCN(CC)c1ccc(/C=N/NC(=O)c2cccc(S(=O)(=O)Nc3ccccc3OC)c2)c(O)c1	11	-21	13	33*	-4	3	35*	100*
OC(CN1CCN(c2ccc(C(F)(F)F)cn2)CC1)c1ccccc1 (stereo not drawn)	-21	-11	-8	20*	/	-2	11	20
CCCCCCn1c(=O)n2n(c1=O)[C@@H]1CN(S(=O)(=O)c3ccc(C)cc3)C[C@]1(O)[C@@H](OC(=O)NCC1CCCCC1)C2	/	/	/	/	-10	/	/	/
O=C(COc1ccc2c3c(c(=O)oc2c1)CCC3)N1CCN(c2ccccc2)CC1	17	-13	0	18*	-4	1	5	7
O=C(CCCN1C(=O)c2cccc3cccc(c23)C1=O)Nc1nccs1	-7	3	-2	4	-7	-7	/	/
Cc1cccc(N=Cc2[nH]c3ccc(Br)c(Cl)c3c2O)c1	/	-28	2	22*	-6	/	23*	11
O=C(C1CC(=O)N(c2ccc3c(c2)OCCO3)C1)N1CCN(c2ccccc2)CC1 (stereo not drawn)	4	0	1	-7	12	/	/	/
O=C1/C(=C\c2ccc(O)cc2)SC(=S)N1/N=C/c1ccc(O)cc1	1	-160	22	75*	-4	21	98*	11
CCOc1ccccc1CNS(=O)(=O)c1ccc2[nH]c(=O)sc2c1	15	1	4	7	/	-2	/	/
CCN(CC)c1ccc(C=C2C(=O)OC3(CCCCC3)OC2=O)cc1	-18	-5	6	-1	4	?	/	/
COc1ccccc1N1CCN(C(=O)Cc2ccc(Cl)cc2)CC1	-2	-3	3	1	-5	/	/	/
O=C1c2cccc3c(N4CCCCC4)ccc(c23)C(=O)N1c1ccccn1	-15	-7	-3	75*	-10	-20	109*	21
COc1ccc(NC(=O)CSc2nnc(CN3CCOCC3)n2C)cc1Cl	-8	-40	0	22*	-6	/	23*	6	FP fluor counter=>55
COC(=O)Nc1ccc(S(=O)(=O)Nc2ccc(C)cc2)cc1	/	/	5	/	/	/	/	/
C[C@@H]1CN([C@@H](C)CO)C(=O)CCCn2nncc2CO[C@@H]1CN(C)C(=O)Nc1ccc(C(F)(F)F)cc1	/	/	/	/	-4	/	/	/
Cc1ccc2nc(NS(C)(=O)=O)sc2c1	12	1	-6	2	-1	/	/	/
O=C(NCC1CCCO1)c1ccc[nH]1 (stereo not drawn)	-18	0	-3	3	-6	3	/	/
Cc1cc(C)n(C(=O)c2ccc(C)c(F)c2F)n1	-19	2	1	0	-15	-15	/	/
CC[n+]1ccc(/C=C/c2c[nH]c3ccccc23)cc1	11	-14	1	24*	-31	38	41*	71*
CN1/C(=C\C=C2/SC(=S)NC2=O)C(C)(C)c2ccccc21	-37	-132	3	116*	-23	58	152*	38*
Cc1cccc(N2CCN(C(=O)CCNC(=O)Cn3ccc4ccccc4c3=O)CC2)c1C	10	-11	5	17*	-5	-2	8	15
